Many of the other results were omitted from the sample, so hits are more common in it than they were.
GIRK2 act: activators of NPY4-receptor-primed GIRK2 channels, summary, cell-based, HEK293, thallium flux. G protein-activated inward rectifier potassium channel 2 (Homo sapiens), P48051. HEK293 GIRK2/NPY4 cells, thallium flux fluorescence. 34,000 tested, under 10 active. AID 1259324, 2017. activation (% efficacy), % for hits at 37.5 µM;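 active = primary screen hit, no activity in plain HEK293 cells, and in GIRK2-only cells above 5% efficacy rising with concentration; inactive = the rest, including fluorescent compounds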;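 also: efficacy is normalized control-subtracted fluorescence 15 s after thallium addition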
Target sequence (P48051 whole entry, looked up): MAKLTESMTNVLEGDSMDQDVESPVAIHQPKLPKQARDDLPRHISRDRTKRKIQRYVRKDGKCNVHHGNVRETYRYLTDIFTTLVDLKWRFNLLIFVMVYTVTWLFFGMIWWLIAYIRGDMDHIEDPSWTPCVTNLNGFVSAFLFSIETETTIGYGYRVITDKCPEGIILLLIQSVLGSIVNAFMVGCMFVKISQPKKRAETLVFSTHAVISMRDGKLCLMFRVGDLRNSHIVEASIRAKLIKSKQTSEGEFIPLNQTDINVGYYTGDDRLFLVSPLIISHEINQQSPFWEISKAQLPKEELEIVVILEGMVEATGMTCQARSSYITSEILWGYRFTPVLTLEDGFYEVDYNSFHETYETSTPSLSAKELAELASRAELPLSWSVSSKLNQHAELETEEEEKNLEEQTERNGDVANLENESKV
AMPAR-TARP mod: modulators of GluA2-stargazin AMPA receptor complexes, primary screen, cell-based, membrane potential dye; AID 1259245, 2017; Voltage-dependent calcium channel gamma-2 subunit (Mus musculus) + Glutamate receptor 2 …; calls only at 30 µM; HEK293 GluA2+stargazin, membrane potential dye (FDSS), glutamate EC50; hits were called plate by plate, in both directions; 40,000 compounds, 3.5% hits;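 active = any of four per-well response measures lying three or more SD from its plate-wide compound average, in either direction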
* hit, by the source's call.

What do the screens show for `O=C(c1cnn(-c2ccccc2)n1)N1CCC(Cn2cccn2)CC1`?
GIRK2 act: inactive; AMPAR-TARP mod: inactive

Results for O=C(NCCS(=O)(=O)N1CCN(c2ccccn2)CC1)c1ccco1 ?
GIRK2 act: inactive; AMPAR-TARP mod: inactive

How did COC(=O)NCC(O)Cc1ccccc1 (configuration not stated) do in these assays?
GIRK2 act: inactive; AMPAR-TARP mod: inactive

How did O=C(NCC1COC2(CCCC2)O1)C(=O)Nc1ccccc1F (configuration not stated) do in these assays?
AMPAR-TARP mod: inactive

Results for Cc1ccsc1C(O)CNC(=O)C1c2ccccc2Oc2ccccc21 (configuration not stated) ?
GIRK2 act: inactive; AMPAR-TARP mod: active

What do the screens show for `CCN(CC)S(=O)(=O)c1ccc(C(=O)Nc2nnc(-c3ccc(Br)s3)o2)cc1`?
GIRK2 act: inactive; AMPAR-TARP mod: active

Results for COc1ccc(NC(=O)NCCCn2nc(-c3ccccc3)ccc2=O)cc1 ?
GIRK2 act: inactive; AMPAR-TARP mod: inactive

What do the screens show for `Cc1cc(=O)[nH]c(-n2nc(C)c(CCC(=O)NCc3ccccc3Cl)c2C)n1`?
GIRK2 act: inactive; AMPAR-TARP mod: inactive

Results for Cc1nnsc1C(=O)N1CCN(c2ccc(-c3ccccn3)nn2)CC1 ?
GIRK2 act: inactive; AMPAR-TARP mod: inactive

What do the screens show for `COc1ccc(S(=O)(=O)N2CCCc3cc(NS(=O)(=O)c4cccc(C)c4)ccc32)cc1`?
AMPAR-TARP mod: active

Results for O=C(Nc1cc(-c2ccccc2)nn1CCO)c1ccc(Cl)s1 ?
GIRK2 act: inactive; AMPAR-TARP mod: active

How did Cc1ccccc1CC(=O)NCCn1nc(-c2cccs2)ccc1=O do in these assays?
GIRK2 act: inactive; AMPAR-TARP mod: active

Results for COc1cc(NS(=O)(=O)c2ccc3ccccc3c2)ccc1N1CCCC1=O ?
GIRK2 act: inactive; AMPAR-TARP mod: inactive

How did CC1=C(C(=O)OC(C)(C)C)C(c2ccccc2F)NC(=O)N1 (configuration not stated) do in these assays?
AMPAR-TARP mod: active

How did Cc1cc(NC(=O)CSc2nnc(N3CCN(C(=O)Cc4cccs4)CC3)s2)no1 do in these assays?
GIRK2 act: inactive; AMPAR-TARP mod: active

Results for O=C(CCSc1ccccc1)NCCC(O)c1cccs1 (configuration not stated) ?
GIRK2 act: inactive; AMPAR-TARP mod: inactive

How did COCc1cc(=O)[nH]c2cc(NC(=O)c3csc(-c4ccccc4)n3)ccc12 do in these assays?
GIRK2 act: inactive

What do the screens show for `COc1ccc(-c2noc(Cn3ccn4nc(-c5ccc(F)cc5)cc4c3=O)n2)cc1OC`?
GIRK2 act: inactive; AMPAR-TARP mod: inactive

How did Cc1cccc(N2C(=O)CC(c3cn(C)c4ccccc34)C2=O)c1 (configuration not stated) do in these assays?
AMPAR-TARP mod: inactive

How did CN1C(=O)CCc2cc(NC(=O)c3ccc4c(c3)OCO4)ccc21 do in these assays?
AMPAR-TARP mod: active

Results for COc1ccc2c(NCc3ccc(OC)c(OC)c3)c(C#N)cnc2c1 ?
GIRK2 act: inactive

How did COc1ccc(-n2nc3c(c2NC(=O)C(=O)N2CCCCC2)CS(=O)(=O)C3)cc1 do in these assays?
GIRK2 act: inactive; AMPAR-TARP mod: inactive

Results for CS(=O)(=O)N1CCCc2cc(NC(=O)Cc3ccc(Cl)cc3)ccc21 ?
AMPAR-TARP mod: inactive

How did CCOc1ccc(-n2nnnc2SC(C)C(=O)Nc2cc(C)on2)cc1 (configuration not stated) do in these assays?
AMPAR-TARP mod: active

Results for COc1cccc(N2CC(c3nc4ccccc4n3Cc3ccccc3)CC2=O)c1 (configuration not stated) ?
AMPAR-TARP mod: inactive

Results for O=C(NCC(O)(c1cccs1)C1CC1)NC1CCCCC1 (configuration not stated) ?
GIRK2 act: inactive; AMPAR-TARP mod: active

Results for Cc1ccc(-c2nn(CCC(=O)N3CCN(Cc4ccccc4)CC3)c(=O)c3ccccc23)cc1 ?
AMPAR-TARP mod: inactive

How did O=C(NCC1(c2cccs2)CC1)Nc1cccc(C(F)(F)F)c1 do in these assays?
GIRK2 act: inactive; AMPAR-TARP mod: inactive

Results for O=C(Nc1ccc(F)c(F)c1)c1sccc1S(=O)(=O)N1CCN(c2ccccc2)CC1 ?
GIRK2 act: inactive; AMPAR-TARP mod: active

How did c1ccc(-c2nnc(-c3ccncc3)o2)cc1 do in these assays?
AMPAR-TARP mod: inactive

How did CN(C1CCCC1)S(=O)(=O)c1ccc(C(=O)Nc2nnc(-c3ccccc3)o2)cc1 do in these assays?
AMPAR-TARP mod: inactive

How did O=C(NNC(=O)c1ccc(=O)n(Cc2ccccc2)c1)c1ccc(Cl)cc1 do in these assays?
GIRK2 act: inactive; AMPAR-TARP mod: inactive

What do the screens show for `Cc1ccc(C)c(CN2C(=O)N(c3cc(C)ccc3C)C3CS(=O)(=O)CC32)c1` (configuration not stated)?
AMPAR-TARP mod: active

Results for CS(=O)(=O)c1ccc2nc(NC(=O)c3ccc(=O)n(Cc4ccc(Cl)cc4)c3)sc2c1 ?
GIRK2 act: inactive; AMPAR-TARP mod: active

What do the screens show for `O=S(=O)(NCCCN1CCOCC1)c1cccc2cnccc12`?
GIRK2 act: inactive; AMPAR-TARP mod: inactive

What do the screens show for `O=C(Cc1csc(Nc2ccccc2)n1)NCCc1c[nH]c2ccccc12`?
GIRK2 act: inactive; AMPAR-TARP mod: active

How did O=C(NCCS(=O)(=O)N1CCN(c2ncccn2)CC1)c1ccco1 do in these assays?
GIRK2 act: inactive; AMPAR-TARP mod: inactive

How did CC(C)(C)c1cc(NC(=O)CSCc2ccccc2)n(CCO)n1 do in these assays?
GIRK2 act: inactive; AMPAR-TARP mod: active

Results for O=C(Nc1ccc(CC(=O)N2CCC(O)CC2)cc1)c1cc(-c2ccco2)on1 ?
GIRK2 act: inactive

Results for Cc1nc(N2CCN(CCO)CC2)nc(N2CCCCC2)c1[N+](=O)[O-] ?
GIRK2 act: inactive; AMPAR-TARP mod: inactive

Results for COc1ccc(-n2c(C)nc3ccc(NC(=O)c4ccc(F)c(F)c4)cc3c2=O)cc1 ?
AMPAR-TARP mod: active

Results for Cc1ccc(Nc2cc(C)nc(N3CCN(C(=O)c4ccc5c(c4)OCO5)CC3)n2)cc1 ?
AMPAR-TARP mod: inactive

How did CC(C(=O)NCCc1cccs1)n1nnc2ccccc2c1=O (configuration not stated) do in these assays?
GIRK2 act: inactive; AMPAR-TARP mod: inactive

How did Cc1ccc(C2=Nc3ccccc3N=C(c3ccc(Br)cc3)C2)c(O)c1 do in these assays?
AMPAR-TARP mod: inactive

How did Cn1nccc1-c1nnc(NC(=O)c2ccc(Br)o2)o1 do in these assays?
GIRK2 act: inactive; AMPAR-TARP mod: active

How did CC(=O)c1cccc(NC(=O)Cn2cc(-c3ccc(Cl)cc3)c(N(C)C)n2)c1 do in these assays?
GIRK2 act: inactive

How did Cn1c(=O)c2c(nc(N3CCCCCC3)n2CC(O)COc2ccccc2)n(C)c1=O (configuration not stated) do in these assays?
AMPAR-TARP mod: inactive

How did O=C(CN1CCN(C2c3ccccc3-c3ccccc32)CC1)Nc1cccc(F)c1 do in these assays?
AMPAR-TARP mod: inactive

Results for O=C(NCc1cccs1)NCC(O)(c1cccs1)C1CC1 (configuration not stated) ?
GIRK2 act: inactive; AMPAR-TARP mod: inactive

What do the screens show for `COc1ccc(S(=O)(=O)NCC(O)(c2ccccc2)C(F)(F)F)cc1Cl` (configuration not stated)?
GIRK2 act: inactive; AMPAR-TARP mod: active

What do the screens show for `Cn1c(=O)c2cc(C(=O)NCCc3ccccc3)sc2n(C)c1=O`?
GIRK2 act: inactive; AMPAR-TARP mod: inactive

Screening results from PubChem BioAssay.
